# Test results taken from PMC6212790, “How bacterial xenogeneic silencer rok distinguishes foreign from self DNA in its resident genome”.
# The full ranking holds about 33,000 sequences; the median of “e-score” is about -0.037, and the highest 2% start at about 0.34. This is one part of a sample in which the highest values are shown more often than they occur.
# Molecular target: T1, GST-Rok (full length) (Bacillus subtilis subsp. subtilis str. …, UniProt O34857 1-191)
# T1 sequence: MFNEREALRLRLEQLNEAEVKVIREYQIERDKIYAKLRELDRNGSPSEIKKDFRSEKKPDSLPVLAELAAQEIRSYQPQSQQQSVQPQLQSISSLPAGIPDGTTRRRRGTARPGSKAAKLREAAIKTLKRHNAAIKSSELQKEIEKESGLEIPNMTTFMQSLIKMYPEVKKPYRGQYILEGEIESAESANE
# Assay: protein binding microarray; Rok is a gene silencer of Bacillus subtilis; high values mean tight binding
# Settings: protein: recombinant; tags: GST (pTH5325, pDEST15-Magic modified); dsDNA, one strand shown
# Procedure, shortened: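 Each has a 25-mer constant primer and a 35-mer variable part from a de Bruijn sequence of order 10, covering every non-palindromic 8-mer at least 32 times (palindromic 16). Preference for each 8-mer is given as a rank-based, unitless enrichment score (E-score). Its range runs from 0.5 (most favored) to −0.5 (most disfavored).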
row,Sequence,binding signal [E-score]
1,AATAGCTA,0.358
2,GCTAGCTA,0.156
3,CTGGACTA,0.0592
4,ACAACTAC,0.311
5,GTACCTAA,0.132
6,AACTAATC,0.158
7,TATGGTCA,-0.0127
8,ATGTATAC,0.347
9,TACTACAA,0.357
10,AGTTTCTC,0.274
11,CAGTAACG,0.112
12,ATAGTTTG,0.364
13,GAACTACA,0.222
14,CCTAGCGA,-0.111
15,CAAACGAA,0.108
16,AGGTAGTC,0.0956
17,AACATGTA,0.285
18,AATATGTA,0.416
19,ATGGTAAC,0.214
20,ACAGTATA,0.343
21,AAGGAATC,-0.0168
22,GTAGAAGA,0.247
23,GATATGTA,0.296
24,GAGGTAGA,0.296
25,ACTATTAA,0.289

row,Sequence,binding signal [E-score]
1,CATATATG,0.343
2,GATGGAGA,-0.0862
3,AATATTCT,0.338
4,CATAAAAG,0.102
5,ACGGAAAC,-0.0398
6,ATTTAGGC,-0.0308
7,AGTAGTGA,0.0919
8,CTACTACA,0.339
9,CAGAGCTC,-0.162
10,CTACATTC,0.176
11,AATTATAT,0.407
12,ATTATATG,0.269
13,GTTGGTTA,0.26
14,ACGAGTAG,-0.0634
15,ACCGGCAT,-0.0275
16,TATGTACA,0.378
17,AAATACTG,0.327
18,GGTAGCTA,0.341
19,GTCCGCAA,-0.0703
20,TCGTAGAA,0.131
21,ATTATGTA,0.358
22,ATGTACAG,0.3
23,ATATACGA,0.23
24,CTAATGAC,-0.05
25,AGAACTAA,0.254

row,Sequence,binding signal [E-score]
1,TCTAGTAA,0.351
2,AGGTAGAA,0.419
3,CTCTAGAC,-0.099
4,CGAAAGGC,-0.183
5,GAATTGTA,0.254
6,AAGTCGAT,0.0686
7,CTATTATC,0.214
8,CAGAATAG,0.106
9,ACCAGTGC,-0.175
10,ACCGATCC,-0.198
11,CAGTCCAA,-0.0763
12,ATATCTAC,0.393
13,AACTGTTC,0.004
14,CCTAGATA,0.101
15,AGTAAAAG,0.19
16,CATATAAG,0.119
17,GCCGCTCA,-0.181
18,AACGGTGG,0.0395
19,CGAATCTA,0.305
20,CAACTACG,0.12
21,ACACGTGC,-0.0468
22,AACAACAC,-0.114
23,GGATATAC,0.317
24,GGTATAAA,0.383
25,ATGGCTTG,-0.172

row,Sequence,binding signal [E-score]
1,ATGCTTCG,-0.00471
2,CGATACTA,0.328
3,CATTGAAA,-0.0384
4,CAATGTAC,0.263
5,AACGGTTC,0.108
6,CTGGTATA,0.303
7,AGTGATTG,-0.118
8,ATTACTAA,0.357
9,CAGAAATA,0.303
10,AGGCTTCG,-0.0947
11,GGACGCTA,0.000145
12,AGGTTAAT,0.137
13,GAGCTCAC,-0.145
14,GCAATGTA,0.23
15,AGATAGAG,0.026
16,ATCGAAAA,0.0373
17,GGTACAAC,-0.0759
18,GACTAGTC,0.224
19,ATCGAAAT,0.357
20,CCACTGCC,-0.199
21,CAATAGTC,0.101
22,GTTAGATA,0.241
23,ATAACAAT,0.266
24,CGCTCTGA,-0.0888
25,ACGGTTGC,-0.00987

row,Sequence,binding signal [E-score]
1,CCACTGAA,-0.106
2,TATCTACA,0.348
3,GATAGATC,0.273
4,CGTTACTA,0.34
5,GTGTAGAA,0.292
6,CTATACTC,0.137
7,AATTTAAG,0.18
8,AACGCCTA,-0.101
9,GAATAGTA,0.285
10,TGTAGACA,0.159
11,ATGGTATC,0.165
12,CCAAATAG,-0.0889
13,CCTCTTAC,-0.169
14,CATAAATA,0.195
15,AGACTATC,0.0106
16,ACAGCTCT,-0.118
17,CTTCTATC,0.265
18,AAGATTCC,-0.109
19,ATATATGA,0.287
20,GGTTGTAC,0.114
21,CATTATAC,0.265
22,CGTAGAAC,0.0102
23,CGTACTAG,0.0856
24,AATTTTAT,0.273
25,CATGTACA,0.317

row,Sequence,binding signal [E-score]
1,AAGATATA,0.313
2,GTCATAAA,0.154
3,AAATACTC,0.227
4,ACCTACTA,0.372
5,GAGTAGAA,0.202
6,CACTCTCA,-0.109
7,CGGACTTC,-0.0622
8,CCCTCGTA,-0.134
9,CTATTTAA,0.0252
10,GGTCGTAA,0.0357
11,AACCCAGG,-0.0972
12,GATATCTA,0.4
13,AAAATACT,0.416
14,GAATAATA,0.271
15,AAACTATC,0.412
16,AATGGTAT,0.309
17,GTACTTTA,0.377
18,ACTGTAGA,0.373
19,CTAATTTC,0.162
20,CACTTTTC,0.0315
21,AATTACTA,0.434
22,GTTATCTA,0.285
23,CATCTACA,0.177
24,ATAAATTC,0.221
25,GATCTACA,0.369

row,Sequence,binding signal [E-score]
1,GCATGTAC,0.0911
2,AAGATTAG,0.197
3,CGTTTGTA,0.138
4,AAATAGTA,0.42
5,ATTTTCTG,-0.139
6,ATAATTCC,0.213
7,ATTCTATC,0.348
8,CCTATGAA,-0.0665
9,ATACTACA,0.408
10,GAATATAC,0.306
11,TATATAAA,0.399
12,TCTATAGA,0.36
13,AATTGTGG,-0.0645
14,AATATACT,0.395
15,GGTAGTAA,0.335
16,CATATAGA,0.133
17,CAGTACTA,0.279
18,ATTTTACG,0.219
19,CATATGAA,0.0706
20,AGGCTCGA,-0.0603
21,ACTCGGTA,0.363
22,AGCGACAG,-0.152
23,ACTAATTC,0.359
24,ACGCAAAC,0.106
25,CAGAAGCG,-0.142
